This is part of a sample that, as a whole, favours compounds with a hit. Of some 83,000 tested, about 20% had one in any assay.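 Assay: single dose, 48 h. Readout: percent growth (0 = no net growth; negative = cell death). Active: <10.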 The source made the active and inactive calls.

The assay has as its system SF-539 CNS. As to the kind of experiment: NCI-60 one-dose screen, 48 h (100 = growth as untreated, 0 = no growth, -100 = all killed). The settings on record: 10 µM unless noted.
As for `Nc1c(C(=O)Nc2cccc3cnccc23)sc2nc3c(cc12)C(=O)CCC3`, the growth was 93.6% (inactive).

Consider `O=C(CCN1CCCC1)Nc1ccc2c(Nc3ccc(F)cc3)c3ccccc3nc2c1`, for which the growth is -74.5% (active).

On to `COc1cc2c(cc1OC)C(=O)/C(=C/c1cc(C)c(O)c(C)c1)S2`, for which the growth is -3.74% (active).

With `CCCCCN1C=C/C(=C\C(=O)N(C)c2ccc(Oc3ccccc3)cc2)c2ccccc21`, the growth is 92.8% (inactive).

Turning to `C/C(=N\Nc1cc(C)nc2ccc(Br)cc12)c1ccc([N+](=O)[O-])cc1`, the growth is -43.6% (active).

With `N/C(=N\C(N)=N\c1nc2ccccc2s1)c1ccnc(Br)c1`, the growth was 8.41% (active).

With `COc1cc(/C=N/NC(=O)c2cnn3c2NC(c2ccccc2)C3)ccc1Oc1ccccc1` (stereo not drawn), the growth is 9.71% (active).

On to `COc1cc(-c2n/c(=C\c3c(O)[nH]c4ccc(Cl)cc34)cc3c2=Nc2ccccc2-3)ccc1F`, for which the growth was 54.6% (inactive).

With `c1ccc2c(-c3c[nH]c4ccccc34)c3c(cc2c1)[nH]c1ccccc13`, the growth is 59% (inactive).

For the compound `C=C(C)[C@@H]1CC[C@]2(CN)CC[C@]3(C)[C@H](CC[C@@H]4[C@@]5(C)CCCNC(C)(C)[C@@H]5CC[C@]43C)[C@@H]12`, the growth was -31.8% (active).

As for `CCOC(=O)/C(C#N)=C1/NNC(=Nc2cccnc2)S1`, the growth is 102% (inactive).

On to `O=C1c2ccc3c4c(ccc(c24)C(=O)N1CCCNCc1ccccc1Cl)C(=O)N(CCCNCc1ccccc1Cl)C3=O`, for which the growth is -67.6% (active).

For the compound `CCN(CC)c1ccc(/C=N/NC(=O)CSc2nc3ccccc3c(=O)n2Cc2ccc(S(N)(=O)=O)cc2)c(O)c1`, the growth is 27.9% (inactive).
